# Compound activity deposited in PubChem BioAssay by National Center for Advancing Translational Sciences (NCATS).
# NIH3T3 tox: cytotoxic compounds in NIH 3T3 cells. NIH 3T3 viability, CellTiter-Glo ATP luminescence, 48-72 h. Potency, µM (doses to about 96.7 µM), without a hit: at the highest dose activity change, negative = cytotoxicity, most hits filed as inhibitors. hit rate 4.3% among 94,000; also: nearly all actives have a fitted effect of over 55% in size
#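 First NIH 3T3 cells are plated at 400 cells/well; next compound is pinned in; then plates incubate 48 or 72 hr at 37 °C; finally CellTiter-Glo is added and luminescence read after 10 min.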
# HEK293 tox: HEK 293 cell cytotoxicity | AID 1345083 | hit rate 6.6% among 94,000 | Potency, µM (highest dose often 115 µM), inactives show at the top dose activity change, negative = cytotoxicity, most hits filed as inhibitors | HEK 293 viability, ATP luminescence (CellTiter-Glo), 48-72 h; also: nearly all actives have a fitted effect of over 60% in size
#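 Cells seeded first (HEK 293, 250 cells/well), then compound added by pintool. Incubation ran 48 or 72 hr at 37 degree Celsius. CellTiter-Glo was added and luminescence imaged after 10 min at room temperature.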
# NPR1 antag: antagonists of human natriuretic peptide receptor Npr1 | HEK293 hNpr1 GloSensor cGMP, ANP-stimulated luminescence | Potency, µM (top dose mostly 46.3 µM), inactives show at the highest dose activity change, negative = inhibition, hits mostly inhibitors | hit rate 1.6% among 76,000; calls by dose curve; also: nearly all actives have a fitted effect of over 60% in size
#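 Compound pre-incubated 30 min at room temperature on GloSensor-loaded HEK293 cells stably carrying hNpr1 and the pGS-40F cGMP biosensor. Stimulation uses hNppA at 0.1 nM final; luminescence is taken at baseline and 20 min post-agonist.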
# SNCA expr inh: SNCA gene expression inhibition; Potency, µM (top dose mostly 57.2 µM), for the others: at the highest dose activity change, negative = inhibition, actives largely listed as inhibitors; hit rate 0.17% among 140,000; HEK-293 SNCA-luciferase knock-in, luminescence, 24 h;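 also: plate controls were DMSO cells for no effect and cell-free wells for full effect; nearly all actives have a fitted effect of over 45% in size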
# FLuc inh: inhibitors of firefly (Photinus pyralis) luciferase; purified P. pyralis luciferase, luminescence, biochemical; Potency, µM (titrated, usually from 115 µM), usual class: inhibitors; hit rate 2.5% among 76,000; P08659; also: nearly all actives have a fitted effect of over 65% in size
# Target sequence (P08659 whole entry, looked up): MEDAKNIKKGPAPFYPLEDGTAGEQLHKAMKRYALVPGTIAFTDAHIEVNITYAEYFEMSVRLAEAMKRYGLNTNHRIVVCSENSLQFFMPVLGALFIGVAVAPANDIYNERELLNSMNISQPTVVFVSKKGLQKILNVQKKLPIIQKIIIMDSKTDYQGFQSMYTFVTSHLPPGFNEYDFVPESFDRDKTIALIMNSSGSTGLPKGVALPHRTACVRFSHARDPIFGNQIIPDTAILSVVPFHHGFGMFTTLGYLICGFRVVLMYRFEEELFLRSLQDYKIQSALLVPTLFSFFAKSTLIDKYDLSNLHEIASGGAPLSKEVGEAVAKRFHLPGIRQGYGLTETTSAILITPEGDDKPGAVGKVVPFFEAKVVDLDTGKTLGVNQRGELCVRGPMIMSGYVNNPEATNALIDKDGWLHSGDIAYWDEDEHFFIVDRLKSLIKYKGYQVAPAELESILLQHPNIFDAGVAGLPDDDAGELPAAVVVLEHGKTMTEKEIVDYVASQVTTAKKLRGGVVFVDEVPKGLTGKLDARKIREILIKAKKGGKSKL
#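 Purified 10nM P. pyralis luciferase with 10uM D-luciferin and 10uM ATP in 50mM Tris acetate pH 7.5, 10mM Mg acetate, 0.01% Tween-20, 0.05% BSA. qHTS titration; luminescence read by CCD imager.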
# HEK293 viab: reduces viability of HEK-293 SNCA reporter cells; HEK-293-SNCA-luc viability, GF-AFC fluorescence, 24 h; hit rate 0.12% among 150,000; Potency, µM (series often up to 57.1 µM), inactives show top-dose activity change, negative = cytotoxicity, most hits filed as cytotoxic;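 also: 0% = DMSO-treated cells and -100% = medium-only wells without cells; nearly all actives have a fitted effect of over 30% in size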
#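 Cytotoxicity counterscreen: after 24 h compound treatment of genome-edited SNCA-luciferase HEK-293 cells, live-cell protease substrate GF-AFC read by fluorescence after 30 min; activity scaled between DMSO (0%) and medium-only (-100%), curves Hill-fitted.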
# Numbers without * were called inactive; i = inactive; ? = inconclusive; . = no result shown; [ ] = dose if it differs, or a comment. A selection: hits, their analogues and other compounds. The true share with any hit is near 7.2%. Unless noted, calls follow the shape of the dose curve; as a rule, active = well fitted curve in the direction sought with a large enough effect; inconclusive = small, poorly fitted or top-dose-only effect, or another doubt; inactive = no such curve, though single readings can be large; an effect the other way counts as inactive or inconclusive. Unless noted, % is scaled to controls: 0 for no effect and ±100 for the full control effect; potency is read from the fitted curve at half-maximal effect.
SMILES,NIH3T3 tox,HEK293 tox,NPR1 antag,SNCA expr inh,FLuc inh,HEK293 viab
Cc1cc(Cl)ccc1C(=O)N1Cc2cnn(Cc3ccc(F)cc3)c2C1,?,44.7µM*,?,-14.5%,i,-5.4%
Cc1nn2c(c1-c1cccnc1N1CCOCC1)N(CC1CC1)CCC2,39.8µM*,?,-4.5%[70.6 µM],1.0%[87.6 µM],i,9.6%[87.6 µM]
O=C(c1ccccc1Cl)N1C[C@@H](CO)[C@H](c2nc(C3CC3)no2)C1,-21.4%,?,-5.8%,10.1%,i,2.8%
O=C1CC(c2ccccc2)N(C(=O)CNS(=O)(=O)c2ccc3c(c2)CCC3)CCCCCCN1 (configuration not stated),?,?,-10.1%,-26.3%,i,-5.4%
Fc1ccccc1-c1cnc2n[nH]c(-c3ccccc3)c2n1,89.1µM*,112µM*,-18.5%[70.6 µM],?,i,-13.1%[87.6 µM]
O=C1CC(c2ccc([N+](=O)[O-])cc2)=NN1c1ccccc1,.,.,.,.,.,-16.9%
COC(=O)CNC(=O)c1nc(-c2c(C)cccc2C)c2ccccn12,-21.0%,?,-0.1%,-6.5%,?,3.0%
Cc1ccc(-n2nc(C)c([C@H]3C=C[C@@H](OC(=O)Nc4ccc(C(C)C)cc4)C3)c2C)cc1Cl,?,28.2µM*,-12.5%,-4.8%,i,-3.4%
CCOc1ccc(C2Cn3nnc(-c4nc(-c5ccc(SC)cc5)no4)c3CO2)cc1 (configuration not stated),-3.0%,-16.0%,-4.7%,35.8%,i,17.6%
Cc1noc([C@@H]2CN(Cc3cc(F)ccc3F)C[C@H]2CO)n1,i,i,2.5%,6.0%,i,0.2%
Cc1ccc(-c2cccc(CN3CCCC3C(=O)NC3CC3)c2)cc1Cl (configuration not stated),35.5µM*,31.6µM*,.,.,.,.
CN1Cc2cccn2CC1CNC(=O)c1cccs1 (configuration not stated),-18.3%,-6.0%,3.7%,-7.1%,i,-5.9%
O=C(Cc1ccc(Br)cc1)N1CCCN(C(=O)C2CC2)c2ccccc21,?,?,-2.0%,-14.3%,i,-0.8%
O[C@@H]1CO[C@H]2[C@@H]1OC[C@@H]2n1cc(-c2ccccc2)nn1,-9.7%[230 µM],?,-9.2%[70.6 µM],17.6%[87.6 µM],i,2.1%[87.6 µM]
Cc1ccc(NC(=O)Cn2c(N3CCCCC3)nc(C)c(C)c2=O)cc1C,?,22.4µM*,-1.1%,22.9%,i,-27.5%
CC(=O)Nc1ccc(NC(=O)c2oc3ccc4c(c3c2C)C(=O)CC(C)(C)O4)cc1,.,.,.,73.2%,.,-8.4%
O=C(C1CCCN1c1nccc(Nc2ccccc2F)n1)N1CCC(Cc2ccccc2)CC1 (configuration not stated),39.8µM*,28.2µM*,.,-21.8%,.,1.4%[12.5 µM]
C[C@@]12CO[C@@H](COc3ccccc3)O[C@@H]1CC[C@]1(C)C2CC[C@@H](O)[C@H]1CC(=O)NCc1cc(F)cc(F)c1 (some centres not stated),?,28.2µM*,?,?,i,-17.4%
COc1ccccc1-c1cc2c(ccn2C)c(C(=O)NCc2cccnc2)n1,?,?,-13.4%[70.6 µM],51.1%[87.6 µM],i,6.2%[87.6 µM]
O=C(NC1CCN(c2cc(-c3ccc(Cl)cc3)[nH]n2)CC1)c1ccc2[nH]ccc2c1,35.5µM*,39.8µM*,-22.3%,?,i,-22.8%
Cc1cc(N2CCC(NCc3nc[nH]c3C)CC2)nc(-c2ccccc2O)n1,35.5µM*,?,-2.1%,-20.3%,i,-14.7%
O=C1CCCN1CCCN1C(=O)[C@H]2CN(Cc3ccccc3C(F)(F)F)C[C@H]2C1=O,-18.7%,-21.8%,1.6%,9.9%,i,5.5%
COCCNC(=O)C1(C)CN(Cc2ccccc2)Cc2ccc(NCC(C)C)nc21 (configuration not stated),22.4µM*,39.8µM*,-12.2%[70.6 µM],?,i,?
